MITF inh: blocks human microphthalmia-associated transcription factor. AlphaScreen MITF homodimerization, bead proximity signal. inhibition, % at 2.6 µM. hit rate 0.91% among 650,000; in the data active = inhibition above about 50%;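 also: 0% = vehicle wells with protein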
GPR151 activ: activates the human receptor GPR151. Q8TDV0. PathHunter beta-arrestin GPR151 cells, luminescence. activation, % at 11.2 µM. hit rate 1% among 650,000; in the data active = activation above about 4.9%;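 also: 0% = median of compound wells and 100% = cells with positive control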
TEAD-YAP inh: TEAD-YAP interaction inhibition; HEK-TIYL cells, TEAD-Gal4/YAP UAS-luciferase luminescence; inhibition, % at 9.12 µM; hit rate 1.4% among 640,000; AID 1259422; in the data active = inhibition above about 32%;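 also: 0% = median of test compound wells and 100% = reference inhibitor wells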
FBW7 act: human FBW7 E3 ligase activation, primary screen; normalized activity (activation), % at 26.1 µM; hit rate 0.13% among 650,000; AlphaScreen FBW7–phospho-cyclin E peptide binding, activator screen; in the data active = normalized activity above about 1.9%;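 also: purified mutant Fbw7 with reduced substrate affinity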
GPR151 confirm: confirmation of human GPR151 activators. 6,700 tested, under 10 active. GPR151 PathHunter beta-arrestin cells, luminescence, 90 min; % of EA-reagent control over plate median. activation, % at 11.2 µM. AID 1508609. shares compounds with GPR151 activ;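 active = mean percent activation across replicates above the confirmation screen cutoff of 4.91%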
GPR119 counter: GPR119 activation, counter-screen for GPR151 activators. shares compounds with GPR151 activ. GPR119 PathHunter beta-arrestin cells, luminescence, 90 min; 0 = compound-well median, 100 = enzyme-acceptor control. activation, % at 11.2 µM. hit rate 0.3% among 6,700;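 active = mean percent activation in the counterscreen above 29.09%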;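 also: counterscreen on off-target GPR119 to flag nonselective hits from the GPR151 activator screen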
Target sequence (Q8TDV5 whole entry, looked up): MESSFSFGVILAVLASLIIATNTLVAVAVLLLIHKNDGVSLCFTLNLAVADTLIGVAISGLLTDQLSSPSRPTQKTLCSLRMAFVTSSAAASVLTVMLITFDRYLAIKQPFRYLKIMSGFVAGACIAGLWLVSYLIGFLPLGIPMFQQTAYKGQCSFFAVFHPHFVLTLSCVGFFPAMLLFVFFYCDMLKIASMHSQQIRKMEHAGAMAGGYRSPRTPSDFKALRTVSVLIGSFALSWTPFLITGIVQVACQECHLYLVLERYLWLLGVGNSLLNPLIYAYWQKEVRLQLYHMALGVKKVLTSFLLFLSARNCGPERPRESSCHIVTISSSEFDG
An asterisk follows results filed as active; . = not tested or not shown. The list is not random: actives were taken first. Their share in the collection is about 3.5%.

SMILES	MITF inh	GPR151 activ	TEAD-YAP inh	FBW7 act	GPR151 confirm	GPR119 counter
CCCS(=O)(=O)c1ncc(Cl)c(C(=O)Nc2cccc(C)c2)n1	-6	7.4*	31	0	-1	0
O=C(/C=C/c1cccc(Cl)c1)Nc1ccncc1	1	24*	-26	0	0	-9
COc1ccc(/C=N/N=c2\sc3ccccc3n2C)c(OC)c1	4	9.2*	-44	0	0	6
CC(=O)OC(C(=O)NCc1ccco1)c1ccncc1 (configuration not stated)	-3	11*	-5	0	2	6
COCc1c(C(=O)N/N=C\c2ccccc2OC)nnn1-c1nonc1N	12	5.1*	1	0	-1	-6
COc1cccc(-c2cnc3[nH]c(=O)n(C4CCCCC4)c3n2)c1	17	3	-7	0	.	.
O=C(N/N=C\c1ccc2c(c1)OCO2)c1cccnc1	2	-3	-25	0	.	.
NC(=O)c1ccc(Nc2nccc(-c3ccc(Cl)cc3)n2)cc1	8	5.6*	23	0	0	15
COc1cc([N+](=O)[O-])c(OC)cc1SCC(=O)NNC(=O)c1c(F)cccc1F	7	-1	6	0	.	.
COc1ccc(COC(=O)C2=C(C)NC3=C(C(=O)CC(C)(C)C3)C2c2ccc(OC)cc2)cc1 (configuration not stated)	-7	1	3	0	.	.
Cc1cnc(CNc2cc(-c3cccc(C(F)(F)F)c3)nc(-c3cccnc3)n2)nc1	21	1	10	0	.	.
c1ccc(CNc2nc(-c3ccc(N4CCOCC4)nc3)nc3c2ncn3-c2ccccc2)cc1	-6	5.5*	-1	0	1	-1
O=C(Nc1ccc(-c2cn[nH]c2)cc1)OCCc1ccccc1	2	5.0*	-28	0	1	8
COc1ccc(C2CC(=O)c3c([nH]c(C(=O)OCCOC(C)C)c3C)C2)cc1 (configuration not stated)	10	1	3	0	.	.
CCCn1cnc2sc(C(=O)Nc3ccccc3OC)c(C)c2c1=O	0	11*	-8	0	-1	-12
O=C(C[n+]1ccccc1)N/N=C/c1cccs1	12	6.1*	8	0	1	2
CCC(CO)Nc1ccc2ncc(-c3ccc(OC)c(OC)c3)n2n1 (configuration not stated)	-9	0	2	0	.	.
Cc1ccc(-c2ccc3c(c2)CC(CNC(=O)Cc2nc(-c4ccccc4)n[nH]2)O3)nc1 (configuration not stated)	7	1	1	0	.	.
O=C(O)CCN1C(=O)/C(=C\c2ccco2)SC1=S	36	11*	-6	0	-1	8
CC(C)(C)C(=O)Nc1nnc(SCC(N)=O)s1	5	5.2*	-7	0	-2	-2
CC(C)(C)OC(=O)C1=C(O)C(=O)N(c2ccccc2)C1c1ccc(Br)cc1 (configuration not stated)	3	1	2	0	.	.
COc1ccc(CCNc2nc(-c3c(C)nn(C)c3C)ncc2C)cc1	11	2	3	0	.	.
Cc1ccccc1N(C)C(=O)Cc1c(C(=O)O)[nH]c2ccccc12	38	5.5*	9	0	0	-9
COc1ccc(Cl)cc1/C=N/NC(=O)c1ccc(C)nc1	-3	1	-2	0	.	.
COc1ccc2c(c1)CC(C(=O)Nc1ccc(-c3cn[nH]c3C)cc1OCCN1CCCC1)CO2 (configuration not stated)	-5	0	-3	0	.	.
SMILES	MITF inh	GPR151 activ	TEAD-YAP inh	FBW7 act	GPR151 confirm	GPR119 counter
CCOc1ccc(/C=C2\SC(=S)N(C(C)C(=O)O)C2=O)cc1 (configuration not stated)	-1	11*	-9	0	1	7
CCNc1nc(NC(C)(C)C)nc(Oc2ccc(=O)[nH]n2)n1	-7	5.1*	9	0	0	-4
O=C(Cn1ncn2nc(-c3cccs3)cc2c1=O)NC1CCN(Cc2ccccc2)CC1	-4	13*	-6	0	1	-6
COc1ccccc1Nc1nc(-c2cccc(NC(C)=O)c2)cs1	-2	2	-67	0	.	.
COCCn1c(-c2ccc3c(c2)NC(=O)CO3)csc1=Nc1ccccc1	18	-3	2	0	.	.
Cc1cc(NC(=O)c2ccc(C)s2)n(-c2nc3ccccc3[nH]2)n1	3	5.3*	0	0	0	2
CC1=C(C(=O)OC2CCCCCC2)C(c2ccccc2[N+](=O)[O-])CC(=O)N1 (configuration not stated)	9	0	-2	0	.	.
CC/C(C)=C(\C#N)c1nc2ccccc2[nH]1	-5	5.7*	-44	0	1	11
CCN(CC)C(=O)CN(c1cccc(OC)c1)S(C)(=O)=O	-1	12*	2	0	1	-6
CCOC(=O)C1CCN(CCC(=O)Nc2ccc(Br)c(C)c2)CC1	9	10*	-9	2	0	-8
Cc1cccc(NC(=O)CC(C)(C)C)c1C	2	0	-4	0	.	.
O=C(OCc1nc2ccccc2s1)c1ccccc1	-14	6.7*	-1	0	0	-8
Cc1cc(C)c(S(=O)(=O)Nc2cc3c4c(c2)CC(=O)N4CCC3)c(C)c1	2	5.0*	5	0	0	-3
COCc1c(C(=O)N/N=C/c2ccccc2Cl)nnn1-c1nonc1N	6	1	-5	0	.	.
COc1ccc(-c2nc3ccccc3c(=O)n2NCc2cc(Br)ccc2O)cc1	17	0	-3	0	.	.
COc1ccccc1N1CCN(C2CCCN(Cc3ccc4nonc4c3)C2)CC1 (configuration not stated)	0	8.0*	14	0	1	-4
COc1ccc(/C=N/Nc2nc(C)c([N+](=O)[O-])c(N(C)c3ccccc3)n2)cc1OC	-1	5.5*	14	0	1	2
NC(=O)CC(c1ccccc1)c1ccc2c(c1)OCO2 (configuration not stated)	0	6.4*	12	0	0	6
Cc1cc2nc(C3CCCN3C(=O)CC3(C)C(=O)N=C4C=CC=CN43)[nH]c2cc1C (configuration not stated)	20	8.0*	4	1	-1	0
FC(F)(F)c1ccccc1CN1CCN(Cc2ccc(Cl)cc2)CC1	41	-1	-12	0	.	.
Cc1ccccc1NC(=O)CN1CCN(Cc2ccccc2)CC1	12	0	-2	0	.	.
CCOc1ccc(NC(=O)CSc2nc(NCCc3ccccc3)c3ccccc3n2)cc1	4	6.0*	3	0	0	7
CCN(C)c1nc2nonc2nc1NC1CCCC1	-11	5.2*	5	0	1	-2
CN1CCN(CCCOc2ncc(Nc3ncc(-c4ccc(C(F)(F)F)c(F)c4)nc3C(N)=O)cn2)CC1	.	6.9*	.	.	1	7

Screening results from PubChem.
